# Only a selection was taken, and hits are over-represented in it overall.
# GIRK2 activator – activators of NPY4-receptor-primed GIRK2 channels, summary, cell-based, HEK293, thallium flux; G protein-activated inward rectifier potassium channel 2 (Homo sapiens), P48051; HEK293 GIRK2/NPY4 cells, thallium flux fluorescence; activation (% efficacy), % for hits at 37.5 µM; 34,000 tested, under 10 active; AID 1259324, 2017;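 active = primary screen hit, no activity in plain HEK293 cells, and in GIRK2-only cells above 5% efficacy rising with concentration; inactive = the rest, including fluorescent compounds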;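 note: efficacy is normalized control-subtracted fluorescence 15 s after thallium addition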
# Target sequence (P48051 whole entry, looked up): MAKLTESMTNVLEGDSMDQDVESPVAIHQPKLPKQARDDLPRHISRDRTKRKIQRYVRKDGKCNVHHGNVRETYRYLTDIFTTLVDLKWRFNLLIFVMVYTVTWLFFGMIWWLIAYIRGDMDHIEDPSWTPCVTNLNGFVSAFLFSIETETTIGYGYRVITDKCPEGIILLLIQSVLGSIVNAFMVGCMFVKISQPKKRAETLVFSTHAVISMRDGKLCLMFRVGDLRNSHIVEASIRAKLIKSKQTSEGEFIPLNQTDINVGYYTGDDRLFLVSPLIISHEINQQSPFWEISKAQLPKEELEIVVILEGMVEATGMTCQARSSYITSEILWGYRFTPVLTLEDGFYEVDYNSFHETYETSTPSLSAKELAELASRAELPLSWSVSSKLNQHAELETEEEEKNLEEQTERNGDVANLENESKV
# GluA2 TARP mod – modulators of GluA2-stargazin AMPA receptor complexes, primary screen, cell-based, membrane potential dye; AID 1259245, 2017; actives 3.5% (n = 40,000); HEK293 GluA2+stargazin, membrane potential dye (FDSS), glutamate EC50; hits were called plate by plate, in both directions; Voltage-dependent calcium channel gamma-2 subunit (Mus musculus) + Glutamate receptor 2 …; calls only at 30 µM;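 active = any of four per-well response measures lying three or more SD from its plate-wide compound average, in either direction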
# * marks the source's active call; other numbers are inactive results; i = inactive; x = no result shown; + = active, no number.
SMILES,GIRK2 activator,GluA2 TARP mod
Cc1cc(C)c(S(=O)(=O)N2CCN(c3c(C)cccc3C)CC2)c(C)c1,x,i
C=C(C)Cn1c(=O)c2c(nc3n(-c4cc(OC)ccc4OC)c(-c4ccccc4)cn23)n(C)c1=O,i,+
Cc1cc(C)c(S(=O)(=O)N2CCN(c3cccc(C)c3C)CC2)c(C)c1,x,+
COc1ccc(-n2ccnc(SCC(=O)Nc3c(C)cc(C)cc3C)c2=O)cc1,x,i
COc1ccc(-c2nnc3ccc(OCCNC(=O)Nc4cccs4)nn23)cc1OC,i,+
COc1cc(NS(=O)(=O)c2ccc(F)cc2)ccc1N1CCCCC1=O,i,i
COc1ccc(Cl)cc1S(=O)(=O)N1CCN(c2ccc(C)cc2C)CC1,i,i
Cc1cc(NC(=O)CSc2nnc(N3CCN(C(=O)Cc4c[nH]c5ccccc45)CC3)s2)no1,i,i
Cc1cc(C)c(S(=O)(=O)NCCC(C)C)c(C)c1N(C)S(C)(=O)=O,x,i
CN(Cc1ccccc1)C(=O)Cn1cnc(-c2ccccc2)cc1=O,i,i
Cc1ccn(C(=O)COc2ccc(Br)cc2C)n1,x,i
COc1ccc(OC)c(-c2nnc(NC(=O)c3ccnn3C)o2)c1,i,x
COc1cn(-c2ccc(F)cc2)nc1C(=O)N1CCc2ccccc2C1,i,i
Cc1cccc2sc(NC(=O)c3ccno3)nc12,i,i
COc1cccc(C(=O)COC(=O)c2cccc3c2C(=O)c2ccccc2-3)c1,x,i
CCCNC(=O)CSc1cc(N2CCOCC2)ncn1,i,i
O=c1c2nn(Cc3ccc(F)cc3)c(=O)n2ccn1-c1ccc(Br)cc1,i,i
CCCCC(CC)Cn1c(NC)nc2c1c(=O)[nH]c(=O)n2C (stereo unspecified),i,i
COc1cccc(OCCOCC(O)CN2CCN(c3ccccc3F)CC2)c1 (stereo unspecified),x,+
O=C(NCC(c1cccc2ccccc12)N1CCOCC1)c1ccc(Br)o1 (stereo unspecified),i,+
O=C(CSc1ccc(NC(=O)c2ccco2)nn1)Nc1ccccc1F,i,i
COc1cc(OC)cc(C(=O)Oc2c(S(=O)(=O)c3ccccc3)c(C)nn2C(C)(C)C)c1,x,i
OC(COc1ccc2cc(Br)ccc2c1)CN1CCN(c2ccccn2)CC1 (stereo unspecified),x,+
O=S(=O)(NCCNc1ccc(Nc2ccccn2)nn1)c1ccc(F)cc1,i,i
CCc1nc2c(sc3cccc(F)c32)c(=O)n1CC(=O)Nc1ccc(C)cc1Cl,i,x
SMILES,GIRK2 activator,GluA2 TARP mod
CC(CNC(=O)C1CCN(c2ncnc3c2sc2ncccc23)CC1)c1ccccc1 (stereo unspecified),i,x
COc1ccc(S(=O)(=O)CCCC(=O)N2CCN(c3nc4ccc(F)cc4s3)CC2)cc1,x,i
Cn1nccc1-c1nnc(NC(=O)c2ccc(Br)o2)o1,i,+
COc1ccc(OC)c(S(=O)(=O)Nc2ccc(-c3cn4ccccc4n3)cc2)c1,x,i
COc1ccc(OC)c(S(=O)(=O)Nc2ccc3c(c2)N(S(=O)(=O)c2ccccc2)CCC3)c1,x,+
C#CCn1c(SCCOc2cccc(OC)c2)nc2ccccc21,x,+
COc1cccc(NC(=O)Cn2c(=O)c(CNc3ccccc3)cc3ccc(OC)cc32)c1,x,+
CCOC(=O)c1sc(NC(=O)C2CCCCN2S(C)(=O)=O)cc1C (stereo unspecified),i,i
CCOC(=O)N1CCc2c(sc(NC(=O)C3CC3)c2-c2nc3ccccc3s2)C1,x,i
COc1ccc(N(CC(O)CNCCC(C)C)S(=O)(=O)c2ccc(C)cc2)cc1 (stereo unspecified),x,+
O=C(NC1(c2nc(-c3cnccn3)no2)CCCCC1)c1ccsc1,i,i
CCN(CC)C(=O)Oc1ccc2c(=O)c(-c3ccc(OC)c(OC)c3)c(C)oc2c1,i,+
COc1ccc(-n2nnnc2SCCC(=O)Nc2nccs2)cc1,i,i
COc1ccc(OC)c(S(=O)(=O)NCCCn2nc(-c3ccccc3)ccc2=O)c1,i,i
Cn1c(=O)c2cc(C(=O)NCCN3CCOCC3)sc2n(C)c1=O,i,+
O=C(NCC1(O)CCOCC1)C1COc2ccccc2O1 (stereo unspecified),i,x
COc1ccc([N+](=O)[O-])cc1NC(=O)c1ccc(S(=O)(=O)N(C)C2CCCC2)cc1,x,i
CCSc1ccccc1C(=O)NCCn1cnc(-c2ccccc2)cc1=O,i,+
O=C(Nc1ccc2ncsc2c1)c1ccc(C(=O)c2ccccc2)cc1,i,i
CCOC(=O)c1c(SCc2ccccc2)nc(=O)[nH]c1C,i,+
Cc1ccc(-c2nn(CCC(=O)N3CCN(Cc4ccccc4)CC3)c(=O)c3ccccc23)cc1,x,i
Cc1ccc(NC(=O)CCc2ccccc2)cc1N1CCCCC1=O,i,i
Cc1ccccc1NC(=O)Cn1c(Cc2ccccc2)nc2ccccc21,i,+
O=C(Nc1ccc([N+](=O)[O-])cc1)C(=O)N1CCN(c2ccc(F)cc2)CC1,x,+
CCN(CC)S(=O)(=O)c1ccc(C(=O)Nc2nnc(-c3cc(C)n(C)n3)o2)cc1,i,+
SMILES,GIRK2 activator,GluA2 TARP mod
O=S(=O)(Nc1ccc2c(c1)OCCO2)c1c(Cl)cccc1Cl,i,i
Cc1cc(C)c(S(=O)(=O)N2CCN(S(=O)(=O)N3CCCC3)CC2)c(C)c1,i,i
Cc1ccc(C)c(S(=O)(=O)N2CCN(c3ccc4nnc(-c5ccco5)n4n3)CC2)c1,i,i
CN(C)c1nnnc2c1cnn2-c1ccccc1,i,i
C=CCN1CC(c2nc3ccccc3n2Cc2c(Cl)cccc2Cl)CC1=O (stereo unspecified),x,+
COc1cccc(C(=O)NCCS(=O)(=O)N2CCC3(CC2)OCCO3)c1,x,+
Cc1cc(C)n(-c2cc(NCCNC(=O)Nc3cccc(C)c3C)ncn2)n1,i,i
COc1cc([N+](=O)[O-])cc2sc(NC(=O)c3ccc(S(=O)(=O)N(C)C4CCCC4)cc3)nc12,x,+
COc1ccc(C)cc1NC(=O)C(=O)NCC1CCN(Cc2ccco2)CC1,i,i
Cc1ccc(NC(=O)COC(=O)CCCC2=NS(=O)(=O)c3ccccc3N2)cc1F,i,i
Cn1c(=O)c2c(NCCc3ccc(S(N)(=O)=O)cc3)ccnc2n(C)c1=O,i,+
Cc1cc(N2CCN(C(=O)COc3ncccn3)CC2)nc(N2CCCCC2)n1,i,x
O=S(=O)(c1ccccc1C(F)(F)F)N1CCN(c2ccc(-c3cccnc3)nn2)CC1,i,i
O=C(Nc1ccc(F)cc1F)c1ccc(=O)n(Cc2ccc(C(F)(F)F)cc2)c1,i,+
Cc1cc(C(=O)N(Cc2ccco2)c2nc3ccccc3s2)on1,i,i
Cc1cnc2c(c1SCC(=O)NC1CCCC1)c(=O)n(C)c(=O)n2C,i,i
COc1ccc(Nc2nc(C)c([N+](=O)[O-])c(N3CCCC3)n2)c(OC)c1,i,i
COc1ccc(S(=O)(=O)NCCc2ccc(N(C)C)cc2)cc1Cl,x,+
O=C(NCc1cccnc1)C1CCN(c2ccc(-c3ccc(Cl)cc3)nn2)CC1,i,i
COC(=O)C1=C(CS(=O)(=O)c2ccc(OC)c(OC)c2)NC(=O)NC1c1cccc(Cl)c1 (stereo unspecified),x,i
CCCNC(=O)Cn1nc2c(c1NC(=O)CC1CCCC1)CSC2,i,+
